Sampled rows, rich in hits. Any-hit rate of the full collection: about 8.9%.
M1 agonist = activates the M1 muscarinic receptor; AID 626; 3% of 64,000 active; B-score at 10 µM; CHO-M1 cells, Fluo-4 calcium fluorescence, agonist mode; hits give high values;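 active means fluorescence rise, raw or as B-score row- and column-corrected plate score, outside the 99.7% band of its plate's samples, either direction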
M1 antagonist = blocks the rat M1 muscarinic receptor response to acetylcholine; CHO-M1 cells, Fluo-4 calcium, ACh EC80 antagonist mode; hits give low values; 3.4% of 64,000 active; P08482; B-score at 10 µM;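 active means calcium fluorescence response, raw or row-and-column corrected B-score, differing from the plate sample mean either way at a set confidence level, mostly lower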
Target sequence (P08482 whole entry, looked up): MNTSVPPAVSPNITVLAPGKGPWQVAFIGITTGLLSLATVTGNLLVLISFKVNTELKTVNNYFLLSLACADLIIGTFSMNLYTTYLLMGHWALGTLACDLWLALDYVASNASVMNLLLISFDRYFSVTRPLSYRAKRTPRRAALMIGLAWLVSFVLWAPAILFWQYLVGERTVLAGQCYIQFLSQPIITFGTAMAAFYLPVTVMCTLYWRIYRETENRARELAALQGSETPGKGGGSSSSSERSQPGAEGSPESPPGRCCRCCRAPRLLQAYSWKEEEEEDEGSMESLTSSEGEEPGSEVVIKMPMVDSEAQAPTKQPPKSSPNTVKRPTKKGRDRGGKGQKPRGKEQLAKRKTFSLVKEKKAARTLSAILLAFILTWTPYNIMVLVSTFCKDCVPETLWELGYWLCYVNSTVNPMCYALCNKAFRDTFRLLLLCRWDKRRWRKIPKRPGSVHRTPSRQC
D1 allo mod = allosteric modulators of human D1 dopamine receptor; P21728; HEK293 D1, CRE-luciferase, dopamine EC30 potentiation; actives deviate in either direction; B-score at 10 µM; 5.9% of 58,000 active;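 active means luminescence count or its row- and column-corrected plate score outside the 99.7% band of the plate's sample wells, on either side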
mHtt clearance = mutant huntingtin protein clearance; HeLa Exon1htt(103Q)mCFP, aggregate imaging; zero = plate's median compound well; inhibition, % at 1.5 µM; 0.42% of 47,000 active; AID 853;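 active means inhibition of aggregate fluorescence above about 70%, also judged a hit by eye on the cell image, limit read from the data, passing the limit was not always enough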;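 further: cells exposed to compound for three days before fixation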
WNV NS2B-NS3 inh = WNV NS2B-NS3 proteinase inhibition; 0.18% of 65,000 active; WNV NS2B-NS3 protease, fluorogenic substrate Ex360/Em465; hits give low values; AID 577; P06935; z-score (concentration not given with the values); in the data active means z-score below about -3
D1 PAM confirm = D1 receptor (human) allosteric modulation, confirmed; shares compounds with D1 allo mod; HEK293 D1 CRE-luciferase, dopamine EC30 potentiation; hits give high values; luminescence at 10 µM; 88% of 2,200 active;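 active means luminescence in either of two replicates above the same-plate mean plus 3 SD of the low-dose dopamine control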
D1 no dopamine = secondary test of D1 modulators: activity without dopamine; shares compounds with D1 allo mod; HEK293 D1 CRE-luciferase, luminescence, no dopamine; hits give high values; luminescence at 10 µM; 0.8% of 1,900 active; in the data active means luminescence above about 3900
Isoprot counter = isoproterenol response counter-screen activity for D1 modulators | shares compounds with D1 allo mod | HEK293 D1 CRE-luciferase, isoproterenol EC30 counter-screen | calls only at 10 µM | 63% of 2,200 active;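 active means luminescence in either replicate above plate mean of wells with a partly effective reference agonist dose plus 3 SD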;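 further: isoproterenol raises cAMP through native beta-adrenoceptor Gs so signal bypasses D1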
* = called active by the depositor.

How did CCOc1ccc(-c2cc3nc(C4CCN(C(=O)OC(C)(C)C)CC4)c(C(=O)O)cn3n2)cc1 do in these assays?
M1 agonist: -0.198; M1 antagonist: -1.1; D1 allo mod: 12.7*; WNV NS2B-NS3 inh: -1.17; D1 PAM confirm: 13012*; D1 no dopamine: 1592; Isoprot counter: active

What do the screens show for `CCOc1ccccc1C(=O)N1CCCCC1C` (stereo not given)?
M1 agonist: 0.306; M1 antagonist: -0.478; D1 allo mod: -0.266; mHtt clearance: -30.6; WNV NS2B-NS3 inh: -1.72

Results for COc1ccc(-c2noc(CSc3ccccc3)n2)cc1OC ?
M1 agonist: 0.228; M1 antagonist: -0.42; D1 allo mod: 9.38*; mHtt clearance: -27.6; WNV NS2B-NS3 inh: 1.38; D1 PAM confirm: 8800*; D1 no dopamine: 1600; Isoprot counter: active

What do the screens show for `O=C(Nc1sccc1C(=O)NCc1ccco1)c1cccnc1`?
M1 agonist: 1.81; M1 antagonist: 0.598; mHtt clearance: -2.0; WNV NS2B-NS3 inh: -0.49

Results for O=c1c2ccccc2nc(SCc2cn3ccsc3n2)n1-c1ccccc1F ?
M1 agonist: 0.659; M1 antagonist: 1.06; D1 allo mod: 5.68*; mHtt clearance: 29.3; WNV NS2B-NS3 inh: 0.14; D1 PAM confirm: 14876*; D1 no dopamine: 1836; Isoprot counter: active

What do the screens show for `C=CCn1c2ccccc2c2nnc(SCC(=O)NC(C(=O)OC)C(C)C)nc21` (stereo not given)?
M1 agonist: 0.12; M1 antagonist: 1.27; D1 allo mod: 4.37*; mHtt clearance: -1.4; WNV NS2B-NS3 inh: -1.24; D1 PAM confirm: 7244*; D1 no dopamine: 1452; Isoprot counter: inactive

How did CCOC(=O)c1[nH]c2ccccc2c1NC(=O)C(C)(C)C do in these assays?
M1 agonist: 0.862; M1 antagonist: 0.131; D1 allo mod: 4.46*; WNV NS2B-NS3 inh: 0.03; D1 PAM confirm: 7700*; D1 no dopamine: 1592; Isoprot counter: inactive

What do the screens show for `CCCCOCCCNC(=O)c1cccs1`?
M1 agonist: -0.765; M1 antagonist: -0.838; D1 allo mod: 0.0558; mHtt clearance: 8.4; WNV NS2B-NS3 inh: -1.18

What do the screens show for `c1ccc(-c2nnc3ccc(N4CCC5(CC4)OCCO5)nn23)cc1`?
M1 agonist: -0.637; M1 antagonist: 0.0133; D1 allo mod: 21.4*; mHtt clearance: -34.3; WNV NS2B-NS3 inh: -1.03; D1 PAM confirm: 16736*; D1 no dopamine: 1528; Isoprot counter: active

Results for Cc1c2cccn2cc[n+]1C ?
M1 agonist: -0.796; M1 antagonist: -0.404; D1 allo mod: -0.0831; WNV NS2B-NS3 inh: -0.96

How did COC(=O)Cc1[nH]nc2c1C(c1c[nH]c3ccccc13)C(C#N)=C(N)O2 (stereo not given) do in these assays?
M1 agonist: -0.108; M1 antagonist: -0.518; D1 allo mod: 7.99*; mHtt clearance: 1.3; WNV NS2B-NS3 inh: -0.95; D1 PAM confirm: 10912*; Isoprot counter: active

Results for C/C=C(\CS(=O)(=O)c1ccccc1)S(=O)(=O)c1ccccc1 ?
M1 agonist: -1.04; M1 antagonist: 0.963; D1 allo mod: -0.0366; WNV NS2B-NS3 inh: -0.35

What do the screens show for `CCOC(=O)c1oc2ccccc2c1NC(=O)CN1CCN(C)CC1`?
M1 agonist: 0.0578; M1 antagonist: -1.13; D1 allo mod: 3.48*; mHtt clearance: -10.0; WNV NS2B-NS3 inh: -0.24; D1 PAM confirm: 8308*; D1 no dopamine: 1680; Isoprot counter: active

What do the screens show for `Cn1c(=O)[nH]c(=O)c2c1nc(N1CCCCC1)n2CCCSc1nc2ccccc2s1`?
M1 agonist: 0.53; M1 antagonist: 0.077; D1 allo mod: 5.67*; mHtt clearance: -7.2; WNV NS2B-NS3 inh: -0.17; D1 PAM confirm: 16664*; D1 no dopamine: 1660; Isoprot counter: active

What do the screens show for `CCOc1cc2nc(-c3ccc(OC)c(OC)c3)nc(N3CCOCC3)c2cc1OC`?
M1 agonist: 4.72; M1 antagonist: -0.455; D1 allo mod: 13*; mHtt clearance: 22.5; WNV NS2B-NS3 inh: 1.1; D1 PAM confirm: 10492*; D1 no dopamine: 1512; Isoprot counter: active

Results for Cc1ccc(Nc2nc(N)nc(CSc3nnnn3-c3ccccc3)n2)cc1 ?
M1 agonist: -0.223; M1 antagonist: 0.201; D1 allo mod: 7.08*; mHtt clearance: -16.1; WNV NS2B-NS3 inh: -1.04; D1 PAM confirm: 9096*; Isoprot counter: inactive

Results for COc1ccc(N(CC(=O)NC2CCCC2)C(=O)Cn2nnc(-c3ccc(F)cc3)n2)cc1OC ?
M1 agonist: 0.887; M1 antagonist: 0.00543; D1 allo mod: 0.00569; WNV NS2B-NS3 inh: 0.07

What do the screens show for `COc1ccc(-c2nc(-c3cccs3)c(-c3cccs3)[nH]2)cc1O`?
M1 agonist: 1.35; M1 antagonist: -0.301; D1 allo mod: 2.77*; mHtt clearance: 11.3; WNV NS2B-NS3 inh: -1.13; D1 PAM confirm: 7608; D1 no dopamine: 1828; Isoprot counter: inactive

Results for Cc1ccc(N2C(=O)c3ccc(C(=O)N4CCOCC4)cc3C2=O)cc1C ?
mHtt clearance: 10.9

How did O=C(CCSc1ccccc1)Nc1ccc(S(=O)(=O)N2CCOCC2)cc1 do in these assays?
M1 agonist: -0.658; M1 antagonist: -1.35; D1 allo mod: -0.526; WNV NS2B-NS3 inh: -0.13

What do the screens show for `COCCOC(=O)C1=C(C)NC2=C(C(=O)CC(C)(C)C2)C1c1cc2c(cc1Br)OCO2` (stereo not given)?
M1 agonist: 0.0233; M1 antagonist: 0.183; D1 allo mod: 0.276; WNV NS2B-NS3 inh: 1.12

What do the screens show for `N=c1sc2ccccc2n1-c1ccccc1`?
M1 agonist: -0.205; M1 antagonist: 0.0415; D1 allo mod: 21.4*; mHtt clearance: 11.1; WNV NS2B-NS3 inh: -0.22; D1 PAM confirm: 9268*; D1 no dopamine: 1508; Isoprot counter: active

Results for N#C/C(=C\C1CC=CCC1)c1nc2ccccc2[nH]1 (stereo not given) ?
M1 agonist: -1.09; M1 antagonist: 0.971; D1 allo mod: -1.2; WNV NS2B-NS3 inh: 0.48

Results for O=C(CSc1nnc2c3cc(F)ccc3nc(-c3ccccc3)n12)N1CCOCC1 ?
M1 agonist: -0.626; M1 antagonist: 0.143; D1 allo mod: -0.268; mHtt clearance: 14.0; WNV NS2B-NS3 inh: -1.13

How did COc1ccc2c(C(F)(F)F)cc(=O)oc2c1C do in these assays?
M1 agonist: -0.253; M1 antagonist: 0.0862; D1 allo mod: 4.78*; mHtt clearance: -27.7; WNV NS2B-NS3 inh: 1.69; D1 PAM confirm: 6684*; D1 no dopamine: 1588; Isoprot counter: inactive

What do the screens show for `CCOC(=O)c1cnc(-n2nc(C)cc2C)nc1NC(C)c1ccccc1` (stereo not given)?
M1 agonist: -0.853; M1 antagonist: -1.17; D1 allo mod: 8.31*; WNV NS2B-NS3 inh: -0.3; D1 PAM confirm: 9080*; D1 no dopamine: 1572; Isoprot counter: active

What do the screens show for `Cc1c2c(nc3c(C(=O)NC4CCCC4)cnn13)CCCC2`?
M1 agonist: 0.19; M1 antagonist: 0.287; D1 allo mod: 4.97*; mHtt clearance: 17.4; WNV NS2B-NS3 inh: 0.84; D1 PAM confirm: 11564*; D1 no dopamine: 1764; Isoprot counter: active

Screening data: PubChem BioAssay, several laboratories
